Data reported in PubChem BioAssay (Tox21).
Records with an inconclusive call do not appear. A call without a number means that no potency is given here. Activity calls are given as the source filed them. The call rests on the fitted dose curve; in most records, active means well fitted inhibition curve with a large enough effect in the repeat runs; inconclusive means weak or mixed curves; inactive means no such curve, though single readings can be large or run the other way.

target: Cytochrome P450 3A4 (Homo sapiens) (UniProt P08684); assay: Cytochrome P450 Family 3 Subfamily A Member 4 (CYP3A4) small molecule antagonists: luciferase reporter qHTS assay (AID 1671201); settings: P450-Glo CYP3A4 enzyme, luciferin luminescence, 1 h; series mostly up to 115 µM; further: nearly all actives have a fitted effect of over 50% in size
Text: National Center for Advancing Translational Sciences [NCATS]
U.S. Environmental Protection Agency [EPA]
National Institutes of Environmental Health Sciences [NIEHS]
National Toxicology Program [NTP]
U.S. Food and Drug Administration [FDA]
Cytochrome P450 (CYP) enzymes are membrane-bound hemeproteins that play a key role in metabolism of drugs and xenobiotics. Evaluation of the effect of chemicals on CYP isozymes is useful to minimize the adverse drug reactions and toxicities in drug development process. Tox21 chemicals were tested for their effect on CYP enzyme activities by using P450-Glo (TM) screening systems (Promega Corporation, Madison, WI). These systems provide a luminescent method containing proluciferin substrates and are converted to luciferin products by CYP isozymes. The luciferin products formed are detected with a luciferin detection reagent, and the amount of light produced is proportional to CYP activity. P450-Glo (TM) CYP3A4 screening system (Catalog. No. V9910) was used to detect the compounds that interfere in CYP3A4 activity. The positive control compound used for CYP3A4 assay is ketoconazole (Sigma-Aldrich, St. Louis, MO).
Tox21 Assay Protocol Summary:
Two ul of enzyme-substrate mix was dispensed into medium binding white/solid 1536-well plates (Greiner Bio-One North America Inc., Monroe, NC) using a BioRaptr Flying Reagent Dispenser (FRD, Beckman Coulter, Brea, CA). Compounds dissolved in DMSO and positive control (ketoconazole) were transferred to the assay plates at 23 nl using a Pintool station (Wako, San Diego, CA). The assay plates were incubated at room temperature for 10 min. Then 2 ul of NADPH regeneration solution was added to each well of the assay plates using an FRD and incubated at room temperature for 1 h. The reaction was stopped by adding 4 ul of detection reagent using an FRD and after 20 min incubation at room temperature the luminescence signal was measured using a ViewLux plate reader (Perkin Elmer, Shelton, CT). Data were expressed as relative luminescence units.
Potency means the concentration at half of the fitted maximal effect.

Chain of Cytochrome P450 3A4 (Homo sapiens) (P08684 whole entry, looked up): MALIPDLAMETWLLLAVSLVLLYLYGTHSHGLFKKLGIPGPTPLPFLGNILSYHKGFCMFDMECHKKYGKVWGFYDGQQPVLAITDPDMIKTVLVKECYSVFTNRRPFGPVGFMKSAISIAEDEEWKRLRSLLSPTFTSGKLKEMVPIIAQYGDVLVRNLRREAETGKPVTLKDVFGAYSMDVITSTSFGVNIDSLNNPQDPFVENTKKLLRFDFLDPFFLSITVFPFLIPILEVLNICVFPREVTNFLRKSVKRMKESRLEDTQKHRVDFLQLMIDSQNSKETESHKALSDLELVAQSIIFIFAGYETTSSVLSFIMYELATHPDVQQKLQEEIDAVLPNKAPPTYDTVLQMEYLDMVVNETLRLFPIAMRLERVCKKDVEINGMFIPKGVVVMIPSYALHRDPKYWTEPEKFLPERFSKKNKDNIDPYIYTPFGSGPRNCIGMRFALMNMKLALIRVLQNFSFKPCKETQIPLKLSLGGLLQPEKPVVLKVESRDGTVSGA

| SMILES | Potency |
| --- | --- |
| ClC1(Cl)C2(Cl)C3(Cl)C4(Cl)C(Cl)(Cl)C5(Cl)C3(Cl)C1(Cl)C5(Cl)C24Cl (stereo not given) | inactive |
| COC(=O)C(C)N(C(=O)c1ccco1)c1c(C)cccc1C (stereo not given) | inactive |
| Brc1ccc(Oc2ccc(Br)cc2Br)c(Br)c1 | inactive |
| CCN1CCC2(CC1)COc1cc3c(cc12)N(C(=O)c1ccc(-c2ccc(-c4nnc(C)o4)cc2C)cc1)CC3 | inactive |
| CCCCCCC[CH2][Sn]([Cl])([Cl])[CH2]CCCCCCC | inactive |
| c1ccc2c(c1)cc1ccc3cccc4ccc2c1c34 | inactive |
| Cc1ccccc1OP(=O)(Oc1ccccc1C)Oc1ccccc1C | inactive |
| Nc1nc(N)c(N)c(N)n1 | inactive |
| CSC(C)(C)/C=N/O | inactive |
| N#Cc1c2ccccc2cc2ccccc12 | inactive |
| CCC(C)Br (stereo not given) | inactive |
| CC(C)=CCN1CC[C@@]2(C)c3cc(O)ccc3C[C@@H]1[C@@H]2C | inactive |
| Clc1cc(Cl)c(-c2cc(Cl)c(Cl)cc2Cl)cc1Cl | inactive |
| CCn1cc[n+](C)c1 (tested in a mixture with another compound) | inactive |
| O=C1C(Cl)=C(Cl)C(=O)C(Cl)=C1Cl | 22.4 µM (active) |
| CC(C)C(Br)C(=O)NC(N)=O (stereo not given) | inactive |
| N#Cc1c[nH]cc1-c1cccc2c1OC(F)(F)O2 | inactive |
| C=CCBr | inactive |
| N#CCCl | 66 µM (active) |
| CC1=C2C[C@H]3[C@@H](CC=C4C[C@@H](O)CC[C@@]43C)[C@@H]2CC[C@]12O[C@@H]1C[C@H](C)CN[C@H]1[C@H]2C | inactive |

| SMILES | Potency |
| --- | --- |
| Oc1ccc([C@H]2CNCc3c2ccc(O)c3O)cc1O | inactive |
| ClCBr | inactive |
| CN/C(=N\[N+](=O)[O-])NCc1cnc(Cl)s1 | inactive |
| CCOP(=S)(OCC)SC(CCl)N1C(=O)c2ccccc2C1=O (stereo not given) | 1.59 µM (active) |
| CCC(C)Nc1c([N+](=O)[O-])cc(C(C)(C)C)cc1[N+](=O)[O-] (stereo not given) | inactive |
| CC(C)Br | inactive |
| COP(=O)(OC)O/C(=C\Cl)c1cc(Cl)c(Cl)cc1Cl | inactive |
| CC1CN1 (stereo not given) | inactive |
| CC1(C)[C@H](/C=C2\CCSC2=O)[C@@H]1C(=O)OCc1coc(Cc2ccccc2)c1 | 3.99 µM (active) |
| CC(O)C(=O)[O][Hg][c]1ccccc1 (stereo not given) | 6.33 µM (active) |
| FC(F)C(F)(F)OCC(Cn1cncn1)c1ccc(Cl)cc1Cl (stereo not given) | 0.223 µM (active) |
| CCOC(=O)Cc1ccccc1 | inactive |
| CN1C2CCC(C)(C)C1CC(OC(=O)C(O)(c1cccs1)c1cccs1)C2 (stereo not given) | 0.219 µM (active) |
| C#CCO | inactive |
| COc1c2c(cc3c1OCO3)CCN(C)C2 | inactive |
| Cc1ccc([N+](=O)[O-])[c]2c1[O][Hg]2 | 7.76 µM (active) |
| C=CC(=O)[O][Sn]([CH2]CCC)([CH2]CCC)[CH2]CCC | 25.2 µM (active) |
| O=C(Cl)c1ccccc1F | inactive |
| CCOP(=S)(NC(C)C)Oc1ccccc1C(=O)OC(C)C (stereo not given) | 0.71 µM (active) |
| CCOP(=S)(OCC)Oc1cc(C)nc(N(CC)CC)n1 | 0.633 µM (active) |
